# Assay outcomes: PubChem, National Center for Advancing Translational Sciences (NCATS)
# In the library only some 6.3% were active in any assay of this set; here they are far more common.
# ATXN2 expr inh: ATXN2 expression inhibition; HEK-293 ATXN2-luciferase reporter, luminescence, 24 h; Potency, µM (highest dose often 57 µM), for inactives: at the highest dose activity change, negative = inhibition, most hits filed as inhibitors; 0.72% of 360,000 active; AID 1745845; also: % is scaled to controls: 0 for no effect and ±100 for the full control effect; nearly all actives have a fitted effect of over 55% in size
#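 ATXN2-luciferase reporter cells (luciferase flanked by upstream and downstream ATXN2 gene portions) were treated 24 h at 37 °C with compounds at up to 57 uM. SteadyGlo luminescence gave expression; GF-AFC fluorescence gave viability.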
# HepG2 tox: counter-screen for TGF-b inhibitors: cytotoxicity in HepG2 cells; HepG2 CAGA-GFP viability, ATP luminescence, 18 h; Potency, µM (top dose mostly 46.1 µM), without a hit: top-dose activity change, negative = cytotoxicity, hits mostly cytotoxic; 0.76% of 410,000 active; AID 588856
#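 CellTiter-Glo luminescence gave cytotoxicity after 18 hours at 37 degrees C. The cells were HepG2 CAGA-GFP in 1% FBS DMEM, stimulated with 500 pg/mL TGF-beta after compound addition. %Activity was normalised to no-cell wells (complete cell-killing) and DMSO (no toxicity), and curves were fitted and classified.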
# S2 tox: reduces viability in counter-screen for ATXN expression inhibitors. AID 651635. S2 cells (HEK-293 line with an ATXN2-luciferase reporter) viability, CellTiter-Fluor protease fluorescence, 24 h. Potency, µM (top dose mostly 56.7 µM), actives largely listed as cytotoxic. 0.49% of 400,000 active; also: nearly all actives have a fitted effect of over 40% in size
# RORgamma inh: ROR gamma (mouse) transcription inhibition. 5.4% of 310,000 active. AID 2551. Potency, µM (titrated, usually from 53.6 µM), for inactives: top-dose activity change, negative = inhibition, usual class: inhibitors. Drosophila S2 Gal4-RORgamma UAS-luciferase reporter, 20 h. P51450; also: % is scaled to controls: 0 for no effect and ±100 for the full control effect; nearly all actives have a fitted effect of over 60% in size
# Target sequence (P51450 whole entry, looked up, the tested form may be a part): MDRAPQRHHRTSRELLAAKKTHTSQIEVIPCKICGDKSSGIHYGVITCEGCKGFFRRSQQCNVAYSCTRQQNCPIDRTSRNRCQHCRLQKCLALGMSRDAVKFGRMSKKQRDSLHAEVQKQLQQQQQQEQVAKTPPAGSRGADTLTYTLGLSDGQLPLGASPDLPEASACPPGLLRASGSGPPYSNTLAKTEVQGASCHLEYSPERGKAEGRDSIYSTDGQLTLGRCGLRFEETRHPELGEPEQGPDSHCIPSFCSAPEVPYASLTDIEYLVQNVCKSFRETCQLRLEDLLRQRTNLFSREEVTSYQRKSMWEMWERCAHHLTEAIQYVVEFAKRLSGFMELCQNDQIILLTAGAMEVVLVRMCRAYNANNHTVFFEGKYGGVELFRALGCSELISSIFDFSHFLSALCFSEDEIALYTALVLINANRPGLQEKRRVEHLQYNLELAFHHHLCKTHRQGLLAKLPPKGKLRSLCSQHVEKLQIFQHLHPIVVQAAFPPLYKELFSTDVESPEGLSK
#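 Compounds are pin-transferred onto Drosophila Schneider cells expressing a copper-inducible Gal4–ROR gamma transactivation domain fusion. After 1 hr, copper sulfate is added to 700 uM final; luciferase is read 20 hr later.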
# VP16 counter: Gal4-VP16 reporter inhibition counter-screen; AID 2546; 3.5% of 310,000 active; Drosophila S2 Gal4-VP16 UAS-luciferase, luminescence, 20 h; Potency, µM (titrated, usually from 53.6 µM), inactives show top-dose activity, negative = inhibition, usual class: inhibitors;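 also: Gal4-VP16 expression switched on by copper sulfate through the metallothionein promoter; % is scaled to controls: 0 for no effect and ±100 for the full control effect; nearly all actives have a fitted effect of over 50% in size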
# TGFb SMAD3 inh: inhibitors of TGF-b signaling; HepG2 CAGA-GFP TGF-b/SMAD3 reporter, GFP fluorescence, 18 h; TGF-beta stimulated, 500 pg/mL final; AID 588855; Potency, µM (titrated, usually from 46.1 µM), for the others: at the top dose activity, negative = inhibition, usual class: inhibitors; 1.2% of 410,000 active; also: % is scaled to controls: 0 for no effect and ±100 for the full control effect; nearly all actives have a fitted effect of over 65% in size
#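 HEPG2 CAGA-GFP reporter cells (1000/well, DMEM with 1% FBS) received compounds, then recombinant TGF-beta at 500 pg/mL final for 18 hours at 37 degrees C. Per-cell GFP summed per well was normalised to unstimulated and stimulated DMSO controls before curve fitting.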
# Active calls of the source: *; i = inactive; u = inconclusive; x = no result given; [ ] = dose if it differs, or a comment. Calls follow the shape of the dose curve; as a rule, active = well fitted curve in the direction sought with a large enough effect; inconclusive = small, poorly fitted or top-dose-only effect, or another doubt; inactive = no such curve, though single readings can be large; an effect the other way counts as inactive or inconclusive. Potency is read from the fitted curve at half-maximal effect.
SMILES,ATXN2 expr inh,HepG2 tox,S2 tox,RORgamma inh,VP16 counter,TGFb SMAD3 inh
O=C(CSc1nnc(-c2cccnc2)o1)c1cc2ccccc2oc1=O,0%,-6%,i,u,4µM*,32%
CC1(C)CC(N=c2cc(-c3ccccc3)oc3ccc(Cl)cc23)CC(C)(C)N1,1%[11.3 µM],16µM*,i,u,u,u
COC(=O)Cc1ccc(NC(=S)N2CCN(c3ccccn3)CC2)cc1,x,-21%,i,15%,-4%,0%
C/C(=N\Nc1nc2ccccc2[nH]1)c1ccc(C)o1,55%,-13%,i,14µM*,u,-3%
O=C(O)CCCN1C(=O)/C(=C\c2ccco2)SC1=S,-16%[11.3 µM],-18%,i,4µM*,1.3µM*,5%
COC(=O)c1ccccc1NC(=O)c1nc(S(=O)(=O)Cc2ccccc2)ncc1Cl,x,-18%,u,u,3.2µM*,1%
COc1cccc(OCc2cc(/C=N/Nc3ccc(C(=O)O)cc3)ccc2OC)c1,49%,5%,i,0.28µM*,7.9µM*,9%
O=C(Nc1ccccc1)N1CCc2ccccc21,38%,-42%,u,-14%,-4%,-7%
COCc1cc(=O)[nH]c(Nc2nc(C)c3cc(OC)ccc3n2)n1,x,x,x,-15%,-3%,x
O=C(Nc1ccc(Br)cn1)c1cccc(C(=O)Nc2ccc(Br)cn2)c1,u,0%,i,u,1.3µM*,4%
COCC(C)n1c(C)cc(C(=O)COC(=O)c2c(C)nn(-c3ccccc3)c2C)c1C (configuration not stated),3%,-3%,i,31%,-2%,-9%
CCCCOCC(O)CCc1n[nH]c(=S)n1-c1ccccc1 (configuration not stated),6%,4%,i,-45%,-6%,12%
Cc1ccn2c(CC(C)(C)C)c(-c3ccc(F)cc3)nc2c1,u,-69%,25µM*,x,x,u
CC(C)(C)c1ccc(OCC(O)CSc2ncn[nH]2)cc1 (configuration not stated),-2%,-26%,i,10µM*,5.6µM*,-6%
CC1(C)CC(=O)C2=C(C1)Nc1ccccc1NC2,6%,-3%,i,13µM*,6%,4%
CCN(CC)CCOC(=O)c1ccc(NC(=O)c2nn(-c3ccc(C)cc3)c(=O)c3c2c2ccccc2n3C)cc1,x,3.5µM*,x,x,x,4.5µM*
Cc1cccc(C=Nc2ccc3c4c(cccc24)CC3)c1O,6%,-9%,i,-38%,-4%,-33%
CC1CC(C)CN(C(=S)Nc2ccc(OC(F)F)cc2)C1 (configuration not stated),4%,-9%,u,11µM*,u,-8%
O=C(NCC1CCCO1)c1csc(Nc2cccc3ccccc23)n1 (configuration not stated),-17%,-1%,u,11µM*,-10%,u
CCOC(=O)c1ccc(NC(=O)c2c(NCc3cccs3)sc3c2CCCCC3)cc1,u,-41%,u,x,x,7%
COc1ccc(CNc2oc(-c3ccc(COc4ccc(OC)cc4)o3)nc2C#N)cc1,-19%,-12%,i,x,x,-22%
COc1ccccc1NC(=O)c1c(C)cc(C)nc1SCC(=O)Nc1cccc(C)c1,-19%,-21%,u,x,x,10µM*
CCOC(=O)N1CCN(C(=S)NC(=O)c2cc(Br)ccc2Cl)CC1,-27%,-2%,i,0.89µM*,5µM*,-8%
O=C(NC(c1ccc(F)cc1)c1ccc2ccccc2n1)C1CCN(CCOc2ccc(Cl)cc2)CC1 (configuration not stated),u,-94%,14µM*,x,x,16µM*
CCCCNC(=O)/C=C/c1ccc(OC)c(Br)c1,3%,-3%,i,-33%,-9%[0.365 µM],22%
S=c1[nH]ccn1Cc1ccccc1,-6%,14%,i,11µM*,u,-6%
S=C(Nc1ccc(Br)cc1)N1CCN(c2ccccn2)CC1,-18%,3%,i,11µM*,u,u
CCOc1ccccc1/C=N/Nc1ccnc(=O)[nH]1,-4%,-25%,i,-30%,3%,-14%
CN=c1sc(C(=O)Nc2ccccc2)c(C)n1C,-7%,-1%,i,-4%,-4%,-6%
